Measured values: PubChem BioAssay (NCI)
The panel holds about 83,000 compounds, 20% with a hit somewhere; the sample as a whole holds those more often.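 Values shown are percent growth following 48 h exposure of cells in 96-well plates to a single concentration of compound; below 10 was considered active.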 A number with no mark means an inactive call. The source made the active and inactive calls.

system: HOP-92 NSCLC; assay: NCI-60 one-dose screen, 48 h (100 = growth as untreated, 0 = no growth, -100 = all killed); settings: 10 µM unless noted
Protocol: Growth inhibition of the HOP-92 human Non-Small Cell Lung tumor cell line is measured as a screen for anti-cancer activity. Cells are grown in 96 well plates and exposed to the test compound for 48 hours. Compounds are tested at a single concentration, which is 10^-5 M for most compounds. The reported endpoint is percent growth (GI% or GIPRCNT), where numbers from 0 - 100% represent growth inhibition, and numbers from -100% - 0 represent cell death. For example, a value of 40 represents 60% growth inhibition. A value of 0 means no net growth occurred over the course of the experiment. A value of -40 indicates 40% of cells at the beginning of the experiment died by the end of the experiment. A value of -100 means all cells are dead at the end of the experiment.
NCI-60 Human Tumor Cell Lines Screen was performed using the standard one-dose NCI protocol, which is described in more detail at https://dtp.cancer.gov/discovery_development/nci-60/default.htm.
Compounds with GIPRCNT values below 10 were considered active. Activity score was based on GIPRCNT using the following formula: […]
Score is 0 for GIPRCNT values of 100 or above, 50 for GIPRCNT values of 0, and 100 for GIPRCNT values of -100.

Compound	growth
Cc1sc2nc(NCc3ccccc3Cl)[nH]c(=O)c2c1C	91.3%
O=C(CSc1nc2sc3c(c2c(=O)n1-c1ccc(Cl)cc1)CCCC3)NNC(=O)Nc1ccc(Cl)c(C(F)(F)F)c1	-12.3% (active)
COc1ccccc1C(=O)CSc1nc(Nc2ccc(S(N)(=O)=O)cc2)c2ccccc2n1	89.6%
COc1ccc(C(=O)/C=C/c2ccc(Oc3nc(NCCO)nc(N4CCOCC4)n3)c(OC)c2)cc1	104%
N#Cc1nc(-c2ccccc2)oc1S(N)(=O)=O	77.3%
C#Cc1nc(C2=C(C)C(O)/C(=N/O)C2)cs1 (stereo not given)	41.8%
COc1ccc(Cc2nn(CC(=O)N/N=C/c3ccc(Cl)cc3)c(=O)c3c(C)noc23)cc1	89.5%
Nc1cc(-c2c[nH]c3ccccc23)nc2cc(-c3c[nH]c4ccccc34)nn12	72.5%
COc1ccc([C@@H]2c3[nH]c4ccccc4c3CC3C(=O)N(C4CCN(Cc5c(F)cccc5F)CC4)CC(=O)N32)c(OC)c1 (stereo not given in full)	18.8% [5.26 µM]
COc1cc(/C=C/C(=O)c2ccc(Cl)cc2)ccc1Oc1nc(NCCO)nc(N2CCOCC2)n1	102%
CS(=O)(=O)c1ccc(-c2nc3ccccn3c2C=Nc2ccc(Cl)cc2)cc1	98.5%
N#Cc1nc(-c2ccccc2)oc1N1CCC(CO)C1 (stereo not given)	129%
O=C(Nc1nc2ccc(O)cc2s1)c1cccc(C(F)(F)F)c1	69%
CCCC(=O)NC(c1ccc2c(c1)OC(F)(F)O2)c1cc(C)c2cccnc2c1O (stereo not given)	33.5%
N/C(=N\c1nc2c(Cl)cc(Cl)cc2s1)C(Cl)(Cl)Cl	46.4%
Fc1ccc(-c2cc3nc(C(Cl)Cl)nc(-c4ccccc4)n3n2)cc1	-27.7% (active)
O=C1c2c(c3c4cccnc4[nH]c3c3ccc4ccccc4c23)C(=O)N1CCO	129%
CS(=O)(=O)c1ccc(-c2nc3ccccn3c2/C=N/Nc2nc(-c3ccc(Br)cc3)cs2)cc1	116%
Cn1cc(-c2cc(N)n3nc(-c4cn(C)c5ccc(F)cc45)cc3n2)c2cc(F)ccc21	75.7%
COc1cc(-c2ccc3ncnc(NC(C)c4ccccc4)c3c2)cnc1OC (stereo not given)	20.1%

Compound	growth
CCOC(=O)c1c(Nc2ccccc2)nn2c(N)c(C#N)c(-c3ccccc3)nc12	81.8%
CCCC(=O)NC(c1cccnc1)c1cc(C)c2cccnc2c1O (stereo not given)	49.1%
Nc1nc(N)c2c(n1)NC(c1ccc(C(F)(F)F)cc1)CC(c1ccc(Nc3nc(NCCO)nc(Nc4ccc(Cl)cc4)n3)cc1)=N2 (stereo not given)	-65.6% (active)
O=C(CSc1nc2sc3c(c2c(=O)n1-c1ccc(Cl)cc1)CCCC3)NNC(=O)Nc1cccc(C(F)(F)F)c1	-14.1% (active)
C#Cc1nc(C2=C(C)C(O)CC2)cs1 (stereo not given)	115%
CN1CCN(Cc2ccc(NC(=O)c3cncc(C#Cc4cnc5ccc(N6CCSCC6)nn45)c3)cc2C(F)(F)F)CC1	-48.6% (active)
Cc1cc2nc3c4cc(Cl)ccc4n(CC(=S)NCCN(C)C)c3nc2cc1C	-6.84% (active)
CN1C(=O)N(c2ccccc2)C2N=C(N/N=C/c3ccccc3)SC21 (stereo not given)	55.1%
Nc1ncc(-c2ccc3ncnc(N4CCc5cc(F)c(Cl)cc54)c3c2)cc1CO	-13.2% (active)
CNC(=O)c1cc(-c2ccc(NC(=O)Nc3ccc(N4CCOCC4)c(C(F)(F)F)c3)cc2)nc2cccnc12	57.2%
[Cl][Ru].c1ccc(-c2cc(-c3ccccn3)nc(-c3ccccn3)c2)cc1.c1ccc(-c2ccnc3c2ccc2c(-c4ccccc4)ccnc23)cc1	-42.9% (active)
Cc1nc(-c2cc3ccccc3oc2=O)ccc1C(=O)/C=C/c1ccc(Cl)c(Cl)c1	95.4%
NS(=O)(=O)c1ccc(Nc2nc(SCC(=O)c3ccc(Cl)cc3)nc3ccccc23)cc1	84.4%
COc1cc2nc(-c3ccc(Cl)cc3)cc(OCCCNCC3CCCO3)c2cc1OC (stereo not given)	35.4%
COc1cc(/C=C/C(=O)c2ccc(F)cc2)ccc1Oc1nc(NCCO)nc(N2CCOCC2)n1	94.2%
NS(=O)(=O)c1cccc(Nc2nc(SCC(=O)c3ccc([N+](=O)[O-])cc3)nc3ccccc23)c1	52%
CC1=C(C)C(=O)C(Nc2ccccc2)=C(Cl)C1=O	46%
O=C(N/N=C/c1ccco1)c1[nH]c2ccc(Br)cc2c1-c1ccccc1	48.7%
CN1CCc2c(sc3ncnc(N/N=C/c4ccc(Cl)c(Cl)c4)c23)C1	37.4%
COc1ccccc1/C=C/C=N/NC1=NC2C(S1)N(C)C(=O)N2C (stereo not given)	9.2% (active)
